# Paper PMC7826789 (International Journal of Molecular Sciences, 2021)
# System: MARK3
# Conditions: Compound Concentration (nM):1000
# 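Also: KINOMEscan scanMAX binding as percent activity remaining versus control; lower means stronger binding.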
row,SMILES,Percent Control [%]
1,Cl.O=S1CCN(Cc2ccc(-c3ccc4ncnc(Nc5ccc(OCc6ccccc6)c(F)c5)c4c3)o2)CC1 [GW576924A],100
2,COc1ccc2[nH]c3c4[nH]c5ccc(OC)cc5c4c4c(c3c2c1)C(=O)NC4=O [GW296115X],83
3,COc1cc2ncnc(Nc3ccc4c(cnn4Cc4ccccc4)c3)c2cc1OC.Cl [GW282449A],100
4,COc1cc(C=NNc2ncnc3c2cnn3-c2ccccc2)ccc1O [GW513184X],100
5,COc1ccccc1-c1cc(/C=C2\C(=O)Nc3ncc(Br)cc32)cc(Br)c1O [GW442130X],100
6,CN1CCN(C(=O)c2ccc(NC(=O)Nc3ccc(N(C)c4ccnc(Nc5ccc(CS(C)(=O)=O)cc5)n4)cc3)cc2)CC1.Cl [GW830263A],43
7,O=C1Nc2ccc(C(=O)c3ccco3)cc2C1=Cc1cc(Cl)c(O)c(Cl)c1 [GW406108X],100
8,COc1cc(/C=N/Nc2ncnc3[nH]ncc23)ccc1O [GW578748X],99
9,Cc1cc(O)cc(C)c1/C=C/c1cncc(C(N)=O)c1 [GW435821X],91
10,CCS(=O)(=O)c1ccc(OC)c(Nc2ncc(-c3cccc(F)c3)o2)c1 [GW621970X],100
11,Cl.O=C(Nc1ccc(Oc2ccc3[nH]c(NC(=O)c4ccco4)nc3c2)cc1)Nc1cc(C(F)(F)F)ccc1F [GW683134A],82
12,Nc1ncnc2occ(-c3ccc(NC(=O)Nc4cc(C(F)(F)F)ccc4F)cc3)c12 [GW770249X],71
13,O=C(Nc1n[nH]c2nc(-c3ccc(O)cc3)c(Br)cc12)C1CC1 [SB-725317],100
14,CC1=C(C(=O)Nc2ccc3[nH]ncc3c2)C(c2ccc(Cl)c(Cl)c2)CC(=O)N1 (stereo not shown) [GSK299115A],78
15,NS(=O)(=O)c1ccc(N/N=C2\C(=O)Nc3ccc(Cl)cc32)cc1 [GW280670X],100
16,CC1=C(C(=O)Nc2ccc3[nH]ncc3c2)C(c2ccc3ccccc3c2)CC(=O)N1 (stereo not shown) [GSK270822A],100
17,COc1cccc(-c2c[nH]c3c(N/N=C/c4ccncc4)ncnc23)c1 [GW814408X],100
18,NS(=O)(=O)c1ccc(N/N=C2\C(=O)Nc3ccc(C(=O)NCCc4c[nH]cn4)cc32)cc1 [GW300660X],100
19,CN(C)CCNC(=O)Nc1ccc(N(C)c2ccnc(Nc3ccc(CS(C)(=O)=O)cc3)n2)cc1.Cl [GW830900A],55
20,COc1ccc2cc(-c3c(-c4ccncc4)nc(-c4ccc(S(C)(=O)=O)cc4C)n3C)ccc2c1 [SB-633825],100

row,SMILES,Percent Control [%]
1,NS(=O)(=O)c1ccc(N/N=C2\C(=O)Nc3ccc(-c4cnco4)cc32)cc1 [GW276655],100
2,CN(C)c1cc2c(Nc3ccc4c(cnn4Cc4ccccc4)c3)ncnc2cn1 [GW282974X],100
3,COc1ccc2c(-c3ccnc(Nc4cccc(OC(F)(F)F)c4)n3)cnn2n1 [GW810372X],100
4,Cl.O=C(O[C@H]1CN[C@H](C#Cc2cc3ncnc(Nc4ccc5c(cnn5Cc5ccccc5)c4)c3s2)C1)N1CCOCC1 [GSK200398A],83
5,CCS(=O)(=O)c1ccc(OC)c(Nc2ncc(-c3cccc(OC)c3)o2)c1 [GW580509X],100
6,CCc1ccc(Oc2nccc(-c3c(-c4ccc(F)cc4)ncn3C3CCNCC3)n2)cc1 [SB-242719],61
7,NS(=O)(=O)c1ccc(N/N=C2\C(=O)Nc3ccc(C(=O)NCc4ccncc4)cc32)cc1 [GW300657X],63
8,COc1ccc(COc2ccc(Cc3cnc(N)nc3N)cc2OC)cc1 [GW632580X],66
9,NS(=O)(=O)c1ccc(Nc2ncc(-c3ccccc3)o2)cc1 [GW572399X],94
10,COC(=O)Nc1nc2ccc(Oc3ccc(NC(=O)Nc4cc(C(F)(F)F)ccc4F)cc3)cc2s1.Cl [GW693917A],73
11,COc1cc(C)c(N(C)C(=O)CN(C)C)cc1Nc1nc(Nc2cccc(F)c2C(N)=O)c2cc[nH]c2n1 [GSK2219385],89
12,COc1cc(N2CCN(C(C)C)CC2)ccc1Nc1nc(Nc2ccc(F)cc2C(=O)NC[C@@H](O)CO)c2cc[nH]c2n1 [GSK1392956A],86
13,CC(C)COC(=O)c1ccc2c(c1)/C(=C/Nc1ccc(S(N)(=O)=O)cc1)C(=O)N2 [GW416981X],93
14,Cl.c1ccc(Cc2nc3ccc(Nc4ncnc5ccccc45)cc3[nH]2)cc1 [GR269666A],97
15,CCn1c(-c2nonc2N)nc2c(C#CC(C)(C)O)nc(OCCNC)cc21.Cl [GSK949675],100
16,COc1cc2ncn(-c3cc(O[C@H](C)c4ccccc4Cl)c(C(N)=O)s3)c2cc1OC [GSK237701A],100
17,COc1cccc(-n2ncc3c(N/N=C/c4ccncc4)ncnc32)c1 [GW784752X],100
18,C[C@@H](Oc1cc(-n2cnc3ccc(OC4CCN(C)CC4)cc32)sc1C(N)=O)c1ccccc1Cl [GSK579289A],80
19,Cl.O=C(Nc1ccc(Oc2ccc3[nH]c(NC(=O)c4ccccc4)nc3c2)cc1)Nc1cc(C(F)(F)F)ccc1F [GW709042A],91
20,C/C(Nc1ccc(S(N)(=O)=O)cc1)=C1/C(=O)Nc2ccccc21 [GW335962X],96
